Test results taken from the supplement of paper PMC10849652.
The full data set covers some 7,900 targets. This sample favours those with a hit. About 0.6% of all pairs of compound and target were hits.

Key:
Test in all cases: log2 fold change, soluble protein after heating vs DMSO (PISA); higher = thermal stabilisation; K562 cells, 10 uM, 30 min; active = over 0.2 and 3.5 SD of the protein, either way, in both replicates (recomputed)
[1] = compound: CS(=O)(=O)c1ccc(-c2cnc(N)c(C(=O)Nc3ccccc3)n2)cc1
How it was run: (§1)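 Thermal stability values are relative to control samples and come from duplicates. They are expressed as log2 fold changes. For measurement, K562 cells (2×10^6 cells/mL) received 10 μM compound for 30 min, and aliquots were heated for 3 min over 48°C-58°C, pooled, and extracted at 4°C in PBS with 0.5% NP-40. Soluble protein, the supernatant after 21,000xg for 90 min, was quantified by TMTpro 16plex LC-MS/MS with equalised channel sums.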

crizotinib = compound: C[C@@H](Oc1cc(-c2cnn(C3CCNCC3)c2)cnc1N)c1c(Cl)ccc(F)c1Cl [crizotinib]
How it was run: as §1

[2] = compound: C[C@@H]1COCCN1C2=NC(=NC(=C2)C3(CC3)S(=O)(=O)C)C4=C5C=CNC5=CC=C4
How it was run: as §1

[3] = compound: C[C@H](C1=CC=C(C=C1)C(=O)NC2=C3C=CNC3=NC=C2)N
How it was run: as §1

duvelisib = compound: C[C@H](Nc1ncnc2nc[nH]c12)c1cc2cccc(Cl)c2c(=O)n1-c1ccccc1 [duvelisib]
How it was run: as §1

gandotinib = compound: Cc1cc(Nc2cc(CN3CCOCC3)c3nc(C)c(Cc4ccc(Cl)cc4F)n3n2)n[nH]1 [gandotinib]
How it was run: as §1

tozasertib = compound: Cc1cc(Nc2cc(N3CCN(C)CC3)nc(Sc3ccc(NC(=O)C4CC4)cc3)n2)n[nH]1 [tozasertib]
How it was run: as §1

[4] = compound: Cc1cc(SCc2sc(-c3ccc(C(F)(F)F)cc3)nc2C)ccc1OCC(=O)O
How it was run: as §1

doramapimod = compound: Cc1ccc(-n2nc(C(C)(C)C)cc2NC(=O)Nc2ccc(OCCN3CCOCC3)c3ccccc23)cc1 [doramapimod]
How it was run: as §1

ispinesib = compound: Cc1ccc(C(=O)N(CCCN)[C@@H](c2nc3cc(Cl)ccc3c(=O)n2Cc2ccccc2)C(C)C)cc1 [ispinesib]
How it was run: as §1

Measured: log2 fold change

MRPS15 (UniProt P82914)
inactive: [1] 0.09 | crizotinib -0.092 | [2] 0.022 | [3] 0.072 | duvelisib -0.011 | gandotinib -0.053 | tozasertib -0.046 | [4] 0.067 | doramapimod 0.042
active: ispinesib -0.318

NDUFA12 (UniProt Q9UI09)
UniProt Q9UI09, sequence (Q9UI09 whole entry, looked up): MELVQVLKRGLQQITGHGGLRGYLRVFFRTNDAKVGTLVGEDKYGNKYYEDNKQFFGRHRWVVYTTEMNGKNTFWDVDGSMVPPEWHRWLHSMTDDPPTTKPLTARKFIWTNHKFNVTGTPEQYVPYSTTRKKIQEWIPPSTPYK
active: ispinesib -0.385
inactive: [1] 0.107 | crizotinib -0.033 | [2] 0.025 | [3] 0.015 | duvelisib 0.033 | gandotinib -0.206 | tozasertib -0.048 | [4] 0.115 | doramapimod 0.03

NSMCE4A (UniProt Q9NXX6)
UniProt Q9NXX6, sequence (Q9NXX6 whole entry, looked up): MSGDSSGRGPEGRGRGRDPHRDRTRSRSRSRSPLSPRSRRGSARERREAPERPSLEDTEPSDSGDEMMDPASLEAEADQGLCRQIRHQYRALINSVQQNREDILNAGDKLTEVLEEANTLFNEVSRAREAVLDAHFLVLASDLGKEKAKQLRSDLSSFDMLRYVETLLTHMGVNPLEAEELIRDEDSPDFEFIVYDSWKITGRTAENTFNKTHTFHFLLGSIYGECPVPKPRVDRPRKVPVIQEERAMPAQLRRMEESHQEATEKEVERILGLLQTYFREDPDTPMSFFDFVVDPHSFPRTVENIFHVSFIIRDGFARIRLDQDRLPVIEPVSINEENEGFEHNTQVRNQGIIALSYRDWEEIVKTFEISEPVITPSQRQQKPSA
inactive: [1] 0.038 | crizotinib 0.072 | [2] -0.055 | [3] -0.009 | duvelisib 0.119 | gandotinib 0.144 | tozasertib 0.086 | [4] 0.054 | doramapimod 0.047 | ispinesib 0.062

NMT2 (UniProt O60551)
UniProt O60551, sequence (O60551 whole entry, looked up): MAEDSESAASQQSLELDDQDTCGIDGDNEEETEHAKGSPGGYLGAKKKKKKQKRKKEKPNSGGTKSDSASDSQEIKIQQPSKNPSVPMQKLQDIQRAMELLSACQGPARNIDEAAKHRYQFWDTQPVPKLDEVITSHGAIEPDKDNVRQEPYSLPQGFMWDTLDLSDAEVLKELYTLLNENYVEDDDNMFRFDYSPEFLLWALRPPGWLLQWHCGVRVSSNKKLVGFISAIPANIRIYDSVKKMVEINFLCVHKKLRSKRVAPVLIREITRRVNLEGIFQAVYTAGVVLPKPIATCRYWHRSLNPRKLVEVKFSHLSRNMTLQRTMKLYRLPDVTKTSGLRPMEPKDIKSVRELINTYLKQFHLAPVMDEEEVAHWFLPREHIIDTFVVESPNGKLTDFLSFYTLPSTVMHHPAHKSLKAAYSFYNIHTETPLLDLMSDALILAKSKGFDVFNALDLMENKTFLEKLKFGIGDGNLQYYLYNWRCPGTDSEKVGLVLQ
inactive: [1] 0.043 | crizotinib -0.187 | [2] 0.059 | [3] 0.018 | duvelisib 0.038 | gandotinib 0.013 | tozasertib 0.042 | [4] 0.023 | doramapimod -0.013 | ispinesib -0.167

MYLK (UniProt Q15746)
UniProt Q15746, sequence (Q15746 whole entry, looked up): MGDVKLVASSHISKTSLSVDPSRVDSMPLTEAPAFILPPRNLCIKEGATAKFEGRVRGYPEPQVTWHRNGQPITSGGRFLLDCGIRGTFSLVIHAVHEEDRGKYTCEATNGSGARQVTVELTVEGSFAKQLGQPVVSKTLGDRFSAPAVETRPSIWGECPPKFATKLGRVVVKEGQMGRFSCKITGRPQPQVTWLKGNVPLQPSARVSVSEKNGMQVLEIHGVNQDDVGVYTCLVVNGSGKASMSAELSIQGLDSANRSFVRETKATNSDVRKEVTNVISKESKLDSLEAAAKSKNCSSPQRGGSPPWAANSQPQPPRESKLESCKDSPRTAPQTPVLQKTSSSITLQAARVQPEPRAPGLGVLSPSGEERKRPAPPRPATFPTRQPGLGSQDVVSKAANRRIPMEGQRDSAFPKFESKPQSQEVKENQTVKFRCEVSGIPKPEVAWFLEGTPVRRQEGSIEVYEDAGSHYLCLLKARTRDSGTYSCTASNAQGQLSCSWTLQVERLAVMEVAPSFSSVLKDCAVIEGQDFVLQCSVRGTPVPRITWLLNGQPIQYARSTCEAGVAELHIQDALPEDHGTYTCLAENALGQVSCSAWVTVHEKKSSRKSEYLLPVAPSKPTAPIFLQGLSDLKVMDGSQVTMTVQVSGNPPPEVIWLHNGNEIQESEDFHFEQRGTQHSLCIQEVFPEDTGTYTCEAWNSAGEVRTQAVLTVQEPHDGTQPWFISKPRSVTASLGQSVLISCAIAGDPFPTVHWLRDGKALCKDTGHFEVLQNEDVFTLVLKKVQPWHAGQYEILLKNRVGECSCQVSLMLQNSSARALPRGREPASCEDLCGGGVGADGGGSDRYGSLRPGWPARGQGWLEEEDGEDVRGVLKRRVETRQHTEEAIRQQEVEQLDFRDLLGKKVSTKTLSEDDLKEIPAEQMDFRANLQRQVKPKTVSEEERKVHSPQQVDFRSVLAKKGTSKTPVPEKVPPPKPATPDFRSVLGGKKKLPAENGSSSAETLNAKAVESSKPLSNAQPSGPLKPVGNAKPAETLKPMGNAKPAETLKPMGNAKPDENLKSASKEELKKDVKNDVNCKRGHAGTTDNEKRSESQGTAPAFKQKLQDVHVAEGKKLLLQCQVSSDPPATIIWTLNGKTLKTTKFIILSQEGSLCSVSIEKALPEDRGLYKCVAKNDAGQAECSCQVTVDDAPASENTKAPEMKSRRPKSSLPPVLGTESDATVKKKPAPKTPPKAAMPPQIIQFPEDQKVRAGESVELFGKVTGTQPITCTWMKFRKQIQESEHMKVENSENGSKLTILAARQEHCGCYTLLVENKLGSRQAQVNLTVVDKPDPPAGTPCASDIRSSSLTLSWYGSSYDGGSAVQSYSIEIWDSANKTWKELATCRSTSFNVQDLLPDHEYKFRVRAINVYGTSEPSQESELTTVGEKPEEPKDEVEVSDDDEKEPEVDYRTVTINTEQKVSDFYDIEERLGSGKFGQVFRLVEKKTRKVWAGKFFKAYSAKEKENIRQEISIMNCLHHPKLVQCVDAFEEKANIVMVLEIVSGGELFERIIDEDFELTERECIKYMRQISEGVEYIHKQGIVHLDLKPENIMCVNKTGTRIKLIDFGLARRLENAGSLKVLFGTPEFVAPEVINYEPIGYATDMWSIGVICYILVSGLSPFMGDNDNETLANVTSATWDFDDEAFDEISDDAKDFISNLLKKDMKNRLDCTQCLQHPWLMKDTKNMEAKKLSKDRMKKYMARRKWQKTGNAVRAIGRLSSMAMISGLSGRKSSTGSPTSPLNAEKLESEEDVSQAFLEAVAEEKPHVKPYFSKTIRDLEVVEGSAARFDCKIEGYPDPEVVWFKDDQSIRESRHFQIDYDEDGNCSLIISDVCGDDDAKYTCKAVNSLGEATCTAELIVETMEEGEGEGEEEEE
active: doramapimod 1.42
inactive: [1] 0.279 | crizotinib 0.027 | [3] 0.107 | duvelisib 0.009 | gandotinib -0.018 | tozasertib 0.327 | [4] 0.04 | ispinesib -0.054

OPHN1 (UniProt O60890)
active: gandotinib -0.636
inactive: [1] 0.011 | crizotinib -0.06 | [2] 0.107 | [3] 0.14 | duvelisib 0.103 | tozasertib -0.035 | [4] -0.21 | doramapimod 0.26 | ispinesib 0.018

NFYB (UniProt P25208)
UniProt P25208, sequence (P25208 whole entry, looked up): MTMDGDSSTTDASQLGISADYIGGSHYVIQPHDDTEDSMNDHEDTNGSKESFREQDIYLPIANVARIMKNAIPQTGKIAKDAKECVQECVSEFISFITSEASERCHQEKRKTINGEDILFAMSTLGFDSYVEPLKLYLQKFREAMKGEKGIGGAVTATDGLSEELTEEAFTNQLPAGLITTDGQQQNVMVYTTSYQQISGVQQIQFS
inactive: [1] -0.004 | crizotinib 0.069 | [3] -0.084 | duvelisib -0.123 | gandotinib 0.011 | tozasertib 0.085 | [4] -0.124 | doramapimod -0.028 | ispinesib 0.168

NAA11 (UniProt Q9BSU3)
UniProt Q9BSU3, sequence (Q9BSU3 whole entry, looked up): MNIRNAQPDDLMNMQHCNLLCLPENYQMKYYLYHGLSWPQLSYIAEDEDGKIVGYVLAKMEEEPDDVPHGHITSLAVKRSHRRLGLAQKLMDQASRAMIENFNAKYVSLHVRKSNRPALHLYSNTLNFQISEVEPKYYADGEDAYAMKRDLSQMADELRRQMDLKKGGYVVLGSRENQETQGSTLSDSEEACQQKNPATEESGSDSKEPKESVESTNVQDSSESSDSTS
inactive: [1] 0.027 | crizotinib -0.065 | [2] 0.006 | [3] 0.086 | duvelisib -0.015 | tozasertib 0.007 | [4] 0.114 | doramapimod -0.037 | ispinesib -0.009

NPC1 (UniProt O15118)
inactive: [1] 0.016 | crizotinib -0.132 | [2] 0.024 | [3] -0.102 | duvelisib 0.043 | gandotinib 0.015 | tozasertib -0.04 | [4] -0.038 | doramapimod -0.087 | ispinesib -0.148

NECTIN2 isoform 2 (UniProt Q92692)
inactive: [1] -0.059 | crizotinib 0.062 | [2] -0.2 | duvelisib -0.248 | gandotinib -0.206 | [4] -0.149 | doramapimod -0.086 | ispinesib 0.198

NASP (UniProt P49321)
inactive: [1] 0.005 | crizotinib 0.063 | [2] 0.045 | [3] -0.061 | duvelisib 0.08 | gandotinib -0.066 | tozasertib 0.105 | [4] 0.013 | doramapimod -0.053 | ispinesib 0.06

NDUFB10 (UniProt O96000)
inactive: [1] 0.024 | crizotinib -0.025 | [2] 0.012 | [3] 0.027 | duvelisib 0.023 | gandotinib -0.029 | tozasertib -0.002 | [4] 0.024 | doramapimod 0.003 | ispinesib -0.073

NME2P1 (UniProt O60361)
UniProt O60361, sequence (O60361 whole entry, looked up): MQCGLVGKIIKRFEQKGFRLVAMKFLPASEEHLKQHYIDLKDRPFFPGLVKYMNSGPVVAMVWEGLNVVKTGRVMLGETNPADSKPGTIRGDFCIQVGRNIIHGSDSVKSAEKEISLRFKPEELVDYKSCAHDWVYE
inactive: [1] -0.093 | crizotinib -0.066 | [2] -0.114 | [3] 0.079 | gandotinib -0.346 | tozasertib -0.012 | doramapimod 0.27 | ispinesib -0.119

NUDT7 (UniProt P0C024)
UniProt P0C024, sequence (P0C024 whole entry, looked up): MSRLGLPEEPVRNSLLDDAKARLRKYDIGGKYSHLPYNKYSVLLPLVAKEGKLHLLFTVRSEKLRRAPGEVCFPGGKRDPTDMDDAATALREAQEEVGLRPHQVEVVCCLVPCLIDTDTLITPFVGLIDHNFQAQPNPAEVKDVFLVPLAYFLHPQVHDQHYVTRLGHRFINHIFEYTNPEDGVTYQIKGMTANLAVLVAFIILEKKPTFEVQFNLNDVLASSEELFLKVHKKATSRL
inactive: [1] 0.03 | crizotinib 0.004 | [2] 0.248 | gandotinib -0.23 | tozasertib 0.165 | doramapimod 0.011 | ispinesib -0.157

MRFAP1 (UniProt Q9Y605)
UniProt Q9Y605, sequence (Q9Y605 whole entry, looked up): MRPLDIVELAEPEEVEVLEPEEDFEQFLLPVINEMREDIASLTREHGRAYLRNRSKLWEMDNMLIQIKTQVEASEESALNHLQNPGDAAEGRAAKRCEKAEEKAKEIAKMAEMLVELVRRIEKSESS
inactive: [1] -0.066 | crizotinib -0.142 | [3] -0.048 | duvelisib 0.072 | gandotinib -0.014 | tozasertib 0.027 | [4] -0.023 | doramapimod 0.045 | ispinesib 0.016

OSTM1 (UniProt Q86WC4)
inactive: [1] -0.014 | crizotinib -0.244 | [2] 0.028 | [3] -0.021 | duvelisib -0.017 | gandotinib -0.225 | tozasertib -0.003 | [4] -0.033 | doramapimod 0.041
active: ispinesib -0.308

NUMA1 (UniProt Q14980)
inactive: [1] 0.117 | crizotinib -0.001 | [2] -0.071 | [3] 0.089 | duvelisib -0.073 | gandotinib -0.066 | tozasertib 0.108 | [4] 0.07 | doramapimod 0.178 | ispinesib -0.089

PAFAH1B2 (UniProt P68402)
UniProt P68402, sequence (P68402 whole entry, looked up): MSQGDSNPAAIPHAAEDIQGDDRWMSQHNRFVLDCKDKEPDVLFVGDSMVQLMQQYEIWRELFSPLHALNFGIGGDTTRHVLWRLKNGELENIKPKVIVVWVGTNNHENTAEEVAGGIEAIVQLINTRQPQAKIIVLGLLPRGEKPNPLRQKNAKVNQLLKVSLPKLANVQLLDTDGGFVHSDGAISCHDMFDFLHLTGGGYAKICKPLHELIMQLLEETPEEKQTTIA
inactive: [1] 0.016 | crizotinib -0.017 | [2] -0.13 | [3] -0.054 | duvelisib 0.086 | gandotinib 0.16 | tozasertib -0.072 | [4] -0.066 | doramapimod 0.022 | ispinesib -0.002

MXRA7 isoform 3 (UniProt P84157)
UniProt P84157, sequence (P84157 whole entry, looked up): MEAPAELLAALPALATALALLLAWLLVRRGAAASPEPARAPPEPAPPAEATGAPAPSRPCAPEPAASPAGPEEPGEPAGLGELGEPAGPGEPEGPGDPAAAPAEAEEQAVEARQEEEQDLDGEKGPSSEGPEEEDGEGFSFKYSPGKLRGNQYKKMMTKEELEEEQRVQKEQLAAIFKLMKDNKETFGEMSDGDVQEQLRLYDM
inactive: ispinesib -0.092

OSBPL2 (UniProt Q9H1P3)
inactive: [3] 0.124

NA, A0A1W2PSA9
inactive: [3] 0.041 | duvelisib 0.311 | gandotinib 0.403 | tozasertib -0.062 | [4] -0.371 | ispinesib -0.059

NMU (UniProt P48645)
UniProt P48645, sequence (P48645 whole entry, looked up): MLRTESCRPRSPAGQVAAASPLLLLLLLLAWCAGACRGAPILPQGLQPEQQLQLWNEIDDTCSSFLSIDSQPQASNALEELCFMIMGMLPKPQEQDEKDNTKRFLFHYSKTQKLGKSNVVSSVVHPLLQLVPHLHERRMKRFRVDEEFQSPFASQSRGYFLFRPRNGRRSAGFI
inactive: crizotinib 0.025 | [2] -0.445 | [3] -0.026 | duvelisib -0.001 | gandotinib -0.159 | tozasertib -0.092 | [4] 0.127 | doramapimod -0.04 | ispinesib -0.186

MT-ND2 (UniProt P03891)
UniProt P03891, sequence (P03891 whole entry, looked up): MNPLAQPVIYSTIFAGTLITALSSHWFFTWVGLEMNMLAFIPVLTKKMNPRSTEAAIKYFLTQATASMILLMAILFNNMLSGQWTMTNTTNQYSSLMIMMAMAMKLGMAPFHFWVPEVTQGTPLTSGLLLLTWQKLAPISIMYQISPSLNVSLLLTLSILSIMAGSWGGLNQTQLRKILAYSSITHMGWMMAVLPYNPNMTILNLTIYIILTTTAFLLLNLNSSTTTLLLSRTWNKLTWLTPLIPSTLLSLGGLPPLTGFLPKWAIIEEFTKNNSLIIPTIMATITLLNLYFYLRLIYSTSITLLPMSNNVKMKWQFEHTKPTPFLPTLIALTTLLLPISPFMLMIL
inactive: crizotinib 0.096 | [3] -0.028 | duvelisib 0.177 | gandotinib -0.064 | tozasertib 0.07 | [4] 0.101 | doramapimod -0.141 | ispinesib 0.336

OGFOD2 (UniProt Q6N063)
inactive: crizotinib 0.04 | [2] 0.042 | [3] -0.058 | duvelisib 0.035 | gandotinib 0.278 | tozasertib 0.003 | [4] 0.034 | doramapimod 0.042 | ispinesib -0.032
